Screening results deposited in PubChem BioAssay by Paczesny and Yang Labs, IUPUI and University of Michigan.
The entries come from a sample that favours hits as a whole.
ST2 IL33 inh – IL1RL1 inhibition; 78,000 tested, 2.3% active; AID 1259354; AlphaLISA ST2-Fc/biotin-IL-33 interaction, 1 h; inhibition, % for hits at 17 µM; in the data active = inhibition above about 30%
Target sequence (Q01638 whole entry, looked up): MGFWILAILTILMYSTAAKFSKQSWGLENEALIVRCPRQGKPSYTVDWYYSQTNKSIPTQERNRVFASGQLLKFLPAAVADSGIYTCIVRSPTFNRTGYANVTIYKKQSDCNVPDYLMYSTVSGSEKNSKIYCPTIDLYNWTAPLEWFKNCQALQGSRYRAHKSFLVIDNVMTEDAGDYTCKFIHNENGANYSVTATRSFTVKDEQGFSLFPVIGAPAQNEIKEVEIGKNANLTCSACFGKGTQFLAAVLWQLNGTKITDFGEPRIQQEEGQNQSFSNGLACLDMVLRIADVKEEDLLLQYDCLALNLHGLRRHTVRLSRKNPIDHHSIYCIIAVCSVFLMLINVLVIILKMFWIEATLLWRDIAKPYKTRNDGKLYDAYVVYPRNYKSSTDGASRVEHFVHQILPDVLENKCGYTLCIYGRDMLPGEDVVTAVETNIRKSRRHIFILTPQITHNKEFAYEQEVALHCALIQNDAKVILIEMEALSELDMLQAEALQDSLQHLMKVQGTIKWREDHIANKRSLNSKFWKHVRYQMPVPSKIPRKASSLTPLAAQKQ
Numbers without * were called inactive; i = inactive; ! = not active in a repeat.

SMILES | ST2 IL33 inh
COc1ccc(C(=O)Nc2c3c(nn2-c2cccc(C)c2C)CS(=O)C3)cc1 (stereo not given) | i
CS(=O)(=O)c1ccc(CN2C[C@H](O)C[C@H]2c2nc(-c3ccc(C(F)(F)F)cc3)no2)cc1 | i
N#CCCS(=O)(=O)c1ccc(-c2ccc(S(=O)(=O)CCC#N)cc2)cc1 | i
COc1ccccc1NS(=O)(=O)C[C@@]12CC[C@H](CC1=O)C2(C)C | i
COc1ccc(Cl)cc1C(=O)NCCc1ccc(F)cc1 | i
Cn1ccc(C(=O)Nc2ccc(C(=O)O)cc2)n1 | i
COc1ccccc1NC1=CC(=NS(=O)(=O)c2ccc(C)cc2)c2ccccc2C1=O | 94.0%*
CCCSc1nc(C)c(Cc2ccccc2)c(=O)[nH]1 | i
Nc1nc(-c2ccc(-c3ccccc3)cc2)cs1 | i
CSc1oc(-c2cccs2)nc1S(=O)(=O)c1ccc(C)cc1 | i
C=CCN(c1ccccc1)S(=O)(=O)c1cc(Br)cc2c1N(C(=O)C1CC1)CC2 | i
Cc1cc2c(cc1S(=O)(=O)N1CCCC1C(=O)NCc1ccc(Cl)cc1)OCC(=O)N2 (stereo not given) | i
COc1cc(C(=O)NCc2ccc(Cl)cc2)c([N+](=O)[O-])cc1OC | i
O=C1c2cccc([N+](=O)[O-])c2C(=O)N1C1C(=O)N(c2ccc(Cl)cc2)C1c1ccc(F)cc1 (stereo not given) | 41.0%*
Cc1ccc(-c2noc([C@@H]3C[C@@H](O)CN3Cc3ccccc3O)n2)cc1F | i
Cc1ccccc1OCc1nnc(SCC(=O)NCCc2ccccc2)n1C | i
Cc1nnc(SCC(=O)Nc2ccccc2Cl)s1 | i
Cn1c(/C=C/c2ccc([N+](=O)[O-])o2)nc2ccc(I)cc2c1=O | i
O=S(=O)(Cc1noc([C@@H]2C[C@@H](O)CN2CC2CC2)n1)c1ccc(F)cc1 | i
Cc1ccc(Cl)cc1NC(=O)c1cc2c(=O)n3cccc(C)c3nc2s1 | i
COc1ccccc1NC(=O)Nc1cccc2cccnc12 | i
Cc1ccc(N=C2c3cc([N+](=O)[O-])ccc3-c3ncccc32)cc1 | i
O=C(CSc1nc2ccccc2s1)c1ccccc1 | i
COc1ccc(-n2nc3c(c2NC(=O)c2ccc(OC)cc2OC)CSC3)cc1 | i
N#C/C(=C\c1cccs1)c1nc(-c2cccs2)cs1 | 64.0%*
SMILES | ST2 IL33 inh
COc1cc([N+](=O)[O-])cc(C=Nc2ccc3oc(-c4ccccc4C)nc3c2)c1O | i
CC1CCN(C(=O)CSc2nc3c(c(=O)n2-c2ccccc2)SCC3)CC1 | i
NS(=O)(=O)c1ccc(CCNC(=O)c2ccc3nc4ccccc4c(=O)n3c2)cc1 | i
N#C/C(=C\Nc1ccc(S(N)(=O)=O)cc1)c1nc(-c2ccccc2)cs1 | i
O=C(CC1Nc2ccccc2NC1=O)Nc1ccccc1OC(F)F (stereo not given) | i
CCOc1ccccc1NC(=O)CCS(=O)(=O)c1ccc(Br)s1 | i
Cc1c(-c2ccccc2)sc(N)c1C#N | 33.0%*
Nc1ncnc(Nc2ccc(Oc3ccccc3)cc2)c1[N+](=O)[O-] | i
CN(C/C=C/c1ccccc1)c1nccc(N2CCC(O)C2)n1 (stereo not given) | i
NC1=NCCN1c1ccccc1 | i
O=c1c2ccccc2nc2n1N=C(c1ccc(Br)cc1)CS2 | i
COc1ccc(C2Oc3c(Br)cc(Br)cc3C=C2[N+](=O)[O-])cc1OC (stereo not given) | 56.0%*
CCn1cnc2cc(NCc3ccc(N(C)C)cc3)ccc21 | 52.0%*!
Cc1ccc(NS(=O)(=O)c2cccnc2)cc1F | i
Cc1c(C)n2c3c(cccc13)CCC2 | 52.0%*
COc1ccccc1N=c1sc(C2=c3ccccc3=NC2=O)c(O)n1-c1ccccc1OC | 36.0%*
O=C(Cc1ccccc1)Nc1c(C(=O)Nc2ccc(F)cc2)oc2ccccc12 | i
CN(CCCNC(=O)C1CCCN1c1nnc(N2CCCC2=O)s1)C1CCCCC1 (stereo not given) | i
Cc1c(S(=O)(=O)N2CCN(c3cc(-c4cccc(F)c4)ncn3)CC2)cnn1C(F)F | i
COc1ccc(-c2cc3ccccc3[nH]2)cc1 | i
CCN(CC)C(=O)CC[C@H]1CNC(=O)[C@@H]2[C@@H](CCN2Cc2ccc(OC)cc2)N1C | i
Cn1c2ccccc2c2nc3ccc([N+](=O)[O-])cc3cc21 | i
COCCN1C(=O)N(Cc2cccnc2)C(=O)C12CCN(Cc1nc(-c3ccccc3)cs1)CC2 | i
CC1=NN(c2cccc(Cl)c2)C(=O)/C1=C\c1ccco1 | 44.0%*
COc1ccc(NC(=O)c2cc(S(=O)(=O)N3CCCC3)ccc2Cl)cc1 | i
SMILES | ST2 IL33 inh
CCOc1ccc(Nc2c(OCC)c(=O)c2=O)cc1 | i
COc1cccc2ccc(/C=C/c3ccc4c(c3)OCO4)nc12 | i
N#CCOc1nc(N2CCCCC2)nc(N2CCCCC2)n1 | i
O=c1c2cc(F)ccc2oc2ccc(F)cc12 | i
CCn1cc(NC(=O)c2cccc(CN3CCC(N(C)C(C)=O)C3)c2)nn1 (stereo not given) | i
CCOc1ccc(NC(=O)c2ccccc2OCC)c([N+](=O)[O-])c1 | 42.0%*
COc1ccc(Br)cc1/C=C1\C(=O)Nc2ccc(Br)cc21 | 36.0%*
CCCOc1ccc(C(=O)Nc2ccc(N3CCCC3)cc2)cc1 | i
CCOc1c(O)ccc(/C=C2\C(=O)Nc3ccc(Br)cc32)c1[N+](=O)[O-] | i
CCn1nc(-c2ccccn2)nc2c(=O)n(C)c(=O)nc1-2 | i
Cc1ccc(OCC(=O)NC(Cc2ccccc2)C(=O)O)cc1 (stereo not given) | i
Cc1ccc(-c2nc(SCC(=O)NCc3ccco3)c(-c3ccc(F)cc3)[nH]2)cc1 | i
COc1ccccc1CNC(=O)CC1CCCCC1 | i
CCOC(=O)c1c(NC(=O)c2cc(-c3ccco3)on2)sc2c1CCCC2 | i
CC(C)CCNS(=O)(=O)c1ccc2c(c1)C(=O)c1cc(S(=O)(=O)NCCC(C)C)ccc1-2 | 36.0%*
COc1ccc(NCCNc2ccc(OC)cc2)cc1 | 48.0%*
CCOc1cc2c(cc1OCC)C1C(C(=O)N3CCC(C)CC3)c3ccccc3C(=O)N1CC2 (stereo not given) | i
COC(=O)[C@@H]1Cc2ncn(Cc3ccc(Cl)cc3)c2CN1Cc1ccc(NC(C)=O)cc1 | i
Nc1n[nH]c(-c2cccc([N+](=O)[O-])c2)n1 | i
Cc1nn(-c2ccccc2)c2sc(C(=O)NCCCO)cc12 | i
CCN1CCN(c2cc(C)c3cc(NC(=O)CCC(=O)NC4CCCC(C)C4C)ccc3n2)CC1 (stereo not given) | i
O=C1C=CC(=NS(=O)(=O)c2ccc(Cl)cc2)c2ccccc21 | 60.0%*
Cc1ncc(-c2c(-c3ccccc3)ncn2CC(O)Cc2ccccc2)[nH]1 (stereo not given) | i
O=C(O)c1c(NC(=O)c2cccc3ccccc23)sc2c1CCCC2 | i
Cc1noc(C)c1NC(=O)c1cccc(CN(C)C(C)c2ccco2)c1 (stereo not given) | i
COC(=O)c1c[nH]n2c(NC3CCCCC3)c(-c3cccs3)nc12 | 32.0%*
O[C@@H]1C[C@@H](c2nc(-c3ccc(F)cc3)no2)N(Cc2ccc(OC(F)(F)F)cc2)C1 | 53.0%*
CSCCNC1CCN(c2ccc(NC(=O)c3ccc(C)cc3C)cc2)CC1 | i
O=Cc1ccc(S(=O)(=O)c2ccc(Cl)cc2)cc1 | i
